In all, about 47,000 compounds went through this assay and about 1,400 (3%) were called active. The list comes from a sample in which actives are over-represented; it also holds similar structures and randomly drawn compounds. Unmarked numbers belong to inactive results. Rule as the data show it: active = inhibition above about 30%; inactive = the rest.

The target of the assay is Ubiquitin carboxyl-terminal hydrolase 28 (Homo sapiens) (UniProt Q96RU2). The experiment in a line: blocks human USP28 ubiquitin-rhodamine cleavage (AID 1645857). Particulars: purified USP28, Ub-rhodamine cleavage fluorescence, 30 min; at 25 µM; hits give high values.
Sequence of Ubiquitin carboxyl-terminal hydrolase 28 (Homo sapiens) (Q96RU2 whole entry, looked up): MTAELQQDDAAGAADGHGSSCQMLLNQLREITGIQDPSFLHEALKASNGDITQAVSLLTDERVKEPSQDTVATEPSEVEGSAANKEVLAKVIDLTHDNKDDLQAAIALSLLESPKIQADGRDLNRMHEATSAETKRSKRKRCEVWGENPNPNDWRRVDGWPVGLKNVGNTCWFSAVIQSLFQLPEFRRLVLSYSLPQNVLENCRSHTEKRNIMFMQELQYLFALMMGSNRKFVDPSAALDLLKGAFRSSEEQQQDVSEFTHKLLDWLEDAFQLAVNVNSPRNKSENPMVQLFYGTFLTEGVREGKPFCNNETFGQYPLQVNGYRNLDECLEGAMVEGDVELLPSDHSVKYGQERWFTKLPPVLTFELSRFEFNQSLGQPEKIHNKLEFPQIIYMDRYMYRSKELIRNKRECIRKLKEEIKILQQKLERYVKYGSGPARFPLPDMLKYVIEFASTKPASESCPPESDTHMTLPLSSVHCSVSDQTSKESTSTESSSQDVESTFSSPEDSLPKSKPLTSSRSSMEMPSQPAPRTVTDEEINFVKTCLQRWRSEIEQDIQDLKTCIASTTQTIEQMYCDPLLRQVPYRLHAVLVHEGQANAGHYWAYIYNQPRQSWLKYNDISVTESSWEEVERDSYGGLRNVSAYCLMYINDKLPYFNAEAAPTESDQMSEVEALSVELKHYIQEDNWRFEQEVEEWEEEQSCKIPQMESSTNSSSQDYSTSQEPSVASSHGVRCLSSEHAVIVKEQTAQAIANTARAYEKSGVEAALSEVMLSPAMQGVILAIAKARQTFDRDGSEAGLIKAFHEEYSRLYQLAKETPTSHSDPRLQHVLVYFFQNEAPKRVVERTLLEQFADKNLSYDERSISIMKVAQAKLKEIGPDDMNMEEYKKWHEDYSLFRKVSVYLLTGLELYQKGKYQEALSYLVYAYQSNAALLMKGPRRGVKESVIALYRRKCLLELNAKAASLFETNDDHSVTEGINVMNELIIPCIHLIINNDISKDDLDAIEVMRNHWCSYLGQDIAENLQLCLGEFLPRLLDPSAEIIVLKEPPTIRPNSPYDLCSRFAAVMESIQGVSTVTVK
Take `Cc1ccc(-c2cc3n(n2)CCCN(C(=O)c2ccccn2)C3)cc1`: the inhibition (in general, the change of the read-out against control, counted positive when it falls) was 0.0245%.

`COc1ccc(S(=O)(=O)c2cnc3cc(OC)c(OC)cc3c2N2CCOCC2)cc1`: the inhibition was 3.3%.

Turning to `Cn1ccc(NC(=O)CN2[C@H](Cc3ccccc3)C[C@]3(C)NC(=O)CCC[C@H]23)n1`, the inhibition was -3.27%.

Turning to `CC(C)(C)C(=O)OCc1noc(-c2ccccc2)n1`, the inhibition is 7.9%.

For `O=C(NCCc1ccc(O)cc1)c1cc(Br)ccc1-n1cnnn1`, the inhibition was 8.86%.

`CCOC(=O)c1cc2c(ccn2C)n1CC(=O)Nc1ccc2c(c1)OCCO2`: the inhibition is -34.6%.

Regarding `O=C(CN1CCC2(CC=CCN(CCc3ccccc3)C2=O)CC1)Nc1ccc(F)cc1`, the inhibition was -25.4%.

Regarding `COc1ccccc1CNC(=O)c1c(O)c2cccnc2n(-c2ccccc2)c1=O`, the inhibition was -16.9%.

Regarding `COc1ccc(CNC(=O)c2cccc3cccnc23)cc1`, the inhibition was 4.72%.

Consider `COc1ccccc1NC(=O)Nc1ccc(CCc2nc3ccccc3[nH]2)cc1`, for which the inhibition is -8.19%.

For `COc1ccc(N(CC(=O)N2CCc3ccccc32)S(=O)(=O)c2ccccc2)cc1`, the inhibition was -2%.

Regarding `COC(=O)c1ccc(C2c3[nH]c4ccccc4c3C[C@H]3C(=O)N(CC4CCCO4)CC(=O)N23)cc1` (stereo partly drawn), the inhibition is -2.7%.

As to `O=C(c1cccc(Nc2ncccn2)c1)N1CCOCC2(C1)CN(c1ccccc1)C(=O)O2` (stereo not drawn), the inhibition was -1.6%.

Regarding `Cc1cc(=O)[nH]c(C2CN(C(=O)c3cccc4c3OCCO4)CCO2)n1` (stereo not drawn), the inhibition was -1.67%.

In the case of `c1coc(CNc2nc(Nc3cccc4ccccc34)nc3ccccc23)c1`, the inhibition is 43.7% (active).

Take `O=C(CCc1csc(NC(=O)c2ccc(=O)[nH]c2)n1)NCCc1c[nH]c2ccccc12`: the inhibition was -13.5%.

Consider `Cc1cccc(NC(=O)c2cnn3c2NC2=C(C(=O)CCC2)C3c2ccccc2)c1` (stereo not drawn), for which the inhibition is -27.3%.

For `CCOc1ccccc1OC(=O)c1cc(-c2cc(OC)c(OC)c(OC)c2)nc2ccccc12`, the inhibition is -10%.

For `O=C(COc1ccccc1)Nc1cnc(-c2cccc(Cl)c2)nc1`, the inhibition is 0.526%.

As for `CCCC(=O)Nc1nc2ccc(CCC(=O)NCc3ccc(F)cc3)cc2s1`, the inhibition was -4.54%.

With `Cc1ccc(C)c(CSc2nc(-c3ccco3)nc3c2c(=O)n(C)c(=O)n3C)c1`, the inhibition is -10.3%.

As to `CC(C)=CCC(O)C1=CC(=O)c2c(O)ccc(O)c2C1=O` (stereo not drawn), the inhibition is 93.4% (active).

Regarding `CCCCNC(=O)Cc1csc(COc2ccc(C)cc2)n1`, the inhibition was 2.41%.

In the case of `CC1=C(C(=O)Nc2ccc(C)cc2C)C(c2cccs2)n2c(nc3ccccc32)N1` (stereo not drawn), the inhibition was 6.45%.

For `Nn1c(SCC(=O)Nc2ccccc2F)nnc1-c1n[nH]c2c1CCC2`, the inhibition was -7.92%.

As for `O=C(/C=C/c1ccc(Cl)cc1)Nc1ccc2c(c1)OCCO2`, the inhibition is 35.4% (active).

For `CCc1ccccc1NC(=O)N1CCCC1c1ccnn1CC` (stereo not drawn), the inhibition is 12.8%.

Turning to `CC1(C)CC(=O)C2=C(C1)Nc1ccccc1NC2c1ccccc1O` (stereo not drawn), the inhibition was 4.62%.

With `COc1ccc(NC(=O)CCC(=O)c2ccc3c(c2)OCCO3)cc1S(=O)(=O)Nc1ccc(Cl)cc1`, the inhibition is 16.3%.

With `COc1ccccc1CC(NC(C)=O)C(=O)NC1CCN(C(=O)c2cccc(C)c2)CC1` (stereo not drawn), the inhibition was -1.93%.

Take `CC1CCc2c(sc3nc(CC#N)[nH]c(=O)c23)C1` (stereo not drawn): the inhibition was -258%.

With `Cc1cc(C)c(NC(=O)CCN2C(=O)c3cccnc3Sc3ccccc32)c(C)c1`, the inhibition is 32.4% (active).

With `O=C(Cc1ccc(F)cc1)Nc1ccccc1Cc1ccccc1`, the inhibition was 11.8%.

For the compound `COc1ccc(-c2[nH]c3ccccc3c2SCCNC(=O)c2ccc(S(=O)(=O)N3CCOCC3)cc2)cc1`, the inhibition was 32.8% (active).

As to `Clc1cc2nc(N3CCN(c4ccccn4)CC3)c3nncn3c2cc1Cl`, the inhibition was 36.5% (active).

Turning to `Cn1c(SCc2ccc(Cl)cc2)nnc1-c1ccc2c(c1)OCCO2`, the inhibition was 41% (active).

For `Cc1cccc(S(=O)(=O)NCCc2cn(C)c3ncccc23)c1`, the inhibition is -5.33%.

In the case of `Cn1c(CCNC(=O)c2ccc(C(C)(C)C)cc2)nc2cccnc21`, the inhibition was -229%.

Regarding `COc1ccc(NC(=O)c2cc(=O)[nH]c3ccccc23)cc1S(=O)(=O)N1CCOCC1`, the inhibition is -0.445%.

Consider `O=C(Cn1cccc(-c2nc(-c3ccccc3)no2)c1=O)Nc1ccccc1F`, for which the inhibition was 6.71%.

For `COc1ccc(/C=C/C(=O)Nc2ccc3c(c2)OCCO3)cc1Br`, the inhibition is 76.8% (active).

Consider `Cc1ccc(NC(=O)NCc2nnnn2-c2ccccc2)cc1C`, for which the inhibition is 5.32%.

Consider `CC(C)(C)C(=O)Nc1ccc(SCc2nnc(-c3ccccc3)o2)cc1`, for which the inhibition was 64% (active).

Regarding `Cc1cc(NC(=O)COC(=O)c2cccc(C)c2O)ccc1Br`, the inhibition is 5.74%.

For the compound `CC1CCCCN1CC(=O)N1CCc2cc(S(N)(=O)=O)ccc21` (stereo not drawn), the inhibition was -35.3%.

Regarding `CN(C)c1cccc(C2CN(C(=O)c3ccc4n[nH]nc4c3)CCO2)n1` (stereo not drawn), the inhibition was 8.99%.

In the case of `CSc1ncccc1C(=O)OCc1ccc(Br)cc1`, the inhibition is 76.8% (active).

As to `Cc1ccc(C(=O)Nc2nccnc2C(=O)NCc2ccc3c(c2)OCO3)cc1`, the inhibition is -7.28%.

Consider `CC1CCc2c(cnc3c(C(=O)NCc4cccnc4)cnn23)C1` (stereo not drawn), for which the inhibition is -1.11%.

Regarding `O=C(CSc1ncnc2c1oc1ccccc12)NC1CCCC1`, the inhibition is 46.9% (active).

Take `CC1CCC/C=C/C=C/C(=O)CC(O)C/C=C\C=C\C(O)C/C=C/C=C\C(=O)O1` (stereo not drawn): the inhibition is 2.22%.

Turning to `CC(NS(=O)(=O)c1ccc2c(c1)SCC(=O)N2)c1ccccc1` (stereo not drawn), the inhibition was 13%.

Turning to `Cc1ccc(CCNCc2c(C(=O)O)n(C)c3ccccc23)cc1`, the inhibition was -5.83%.

As for `CCN1C[C@H]2C3(CCN(S(=O)(=O)c4ccccc4)CC3)CC[C@@]2(C(=O)NC)C1`, the inhibition is 0.022%.

As to `Fc1ccc(CN=C2C(c3ccc4c(c3)OCCO4)=Nc3ncnn32)cc1`, the inhibition is 9.04%.

Take `c1ccc(-c2csc3ncnc(NC4CCCc5ccccc54)c23)cc1` (stereo not drawn): the inhibition was -4.83%.

With `Cc1c(C(=O)NC2CCCCC2)oc2ccccc12`, the inhibition is 3.81%.

Consider `COc1ccc(CNC(=O)c2ccccc2-c2ncc(-c3ccccc3)o2)cc1`, for which the inhibition was 21.9%.

Regarding `Cc1cc(C)c(-c2nnc(NC(=O)c3ccc(-c4ccccc4)cc3)s2)c(C)c1`, the inhibition is -5.98%.

Take `CC(C)CN1[C@H]2CCN(C(=O)c3cnccn3)CC[C@@H]2Oc2ccccc2S1(=O)=O`: the inhibition is -3.97%.

For the compound `CN1CCN(S(=O)(=O)c2cccc(C(=O)Nc3cccc(S(N)(=O)=O)c3)c2)CC1`, the inhibition is 0.55%.

With `O=C(c1cc2c(=O)n3ccccc3nc2n1Cc1ccccc1)N1CCN(c2ccccc2)CC1`, the inhibition was -0.309%.

As for `N#Cc1ccc(C(=O)N2CCC(c3nc(-c4ccccc4)no3)CC2)cc1`, the inhibition is 3.9%.

As to `CCCN(CCC)CCNS(=O)(=O)c1ccc2c(c1)NC(=O)CCS2`, the inhibition was -7.06%.

For the compound `CC(=O)Nc1cccnc1-c1ccc(C(=O)Nc2ccc(C)c(C)c2)cc1`, the inhibition is 37.1% (active).

`CCN(CC)c1ccc(NC(=O)Nc2ccc(OCc3ccccc3)cc2)cc1`: the inhibition was -7.22%.

In the case of `Cc1cc(F)ccc1NC(=O)Cc1n[nH]c(Cc2ccccc2)n1`, the inhibition is -17.7%.

In the case of `COc1cccc(NC(=O)C(C#N)C(=O)C2CC2c2cccc(C)c2)c1` (stereo not drawn), the inhibition was 26.5%.

Turning to `CCOc1ccccc1NC(=O)Nc1cc(-c2nc3ccccc3o2)ccc1OC`, the inhibition is 30.8% (active).

Consider `COC(=O)c1ccc(C(=O)NCC2(O)CCc3ccccc32)cc1` (stereo not drawn), for which the inhibition was 6.5%.

As to `CN1CCN(c2ncc3c(=O)n(CC4CCCO4)ccc3n2)CC1` (stereo not drawn), the inhibition is -10.1%.

For the compound `Cc1ccccc1Nc1nc(N)nc(CSc2ccccc2)n1`, the inhibition is -0.136%.

With `COc1ccccc1NC(=O)CCC(=O)N1CCSc2ccccc21`, the inhibition was -4.12%.

In the case of `COc1ccc(CNC(=O)c2[nH]nc3c2CCc2ccccc2-3)cc1`, the inhibition is 30.6% (active).

Regarding `COc1cccc(-c2cc(C(=O)N3CCN(c4ccc(N5CCOCC5)nn4)CC3)[nH]n2)c1`, the inhibition was 69.8% (active).

In the case of `Cc1c(-c2noc(-c3cccc(N(C)C)c3)n2)nnn1Cc1cccc(F)c1`, the inhibition was -4.14%.

Take `O=C(NC1CCCC1)c1ccccc1N1C(=O)[C@@H]2Cc3c([nH]c4ccccc34)C(c3ccc(F)cc3)N2C1=O` (stereo partly drawn): the inhibition was -2.2%.

In the case of `CC(C)(C)C(=O)Nc1ccc(C(=O)Nc2ccc(O)cc2C(=O)O)cc1`, the inhibition is 13.9%.

With `Clc1ccc(C[n+]2cc(-c3ccc(Cl)cc3)n3c2CCC3)cc1`, the inhibition is 54.6% (active).

Turning to `CCCc1nc2sc3c(N4CCC(C)CC4)ncnc3c2c2c1CCC2`, the inhibition is 2.73%.

On to `COc1ccc(Oc2nc(C)c(-c3ccccc3)cc2C#N)cc1`, for which the inhibition is 13.9%.

As to `COc1ccc(CCNC(=O)CSc2cn(CCNC(=O)c3ccccc3C)c3ccccc23)cc1OC`, the inhibition is 13.1%.

Take `O=C(c1ccccc1F)N1CCCC1c1nccnc1-c1ncc[nH]1` (stereo not drawn): the inhibition is 8.72%.

In the case of `CC(CCc1ccccc1)NCc1c(C(=O)O)n(Cc2ccccc2F)c2ccccc12` (stereo not drawn), the inhibition was 23%.

In the case of `Cc1ccc(NC(=O)Cc2sc(Nc3ccc(C)cc3)nc2O)cc1`, the inhibition is 75.6% (active).

For `Cc1ccccc1NC(=O)c1ccc(-c2nc3cccnc3n(C3CCCC3)c2=O)cc1`, the inhibition is -11.7%.

For the compound `COc1ccc2[nH]c3c(NCCCN4CCOCC4)ncnc3c2c1`, the inhibition was -8.4%.

Regarding `O=C(Cc1nnc2c(-c3nc(C4CC4)no3)cccn12)Nc1ccccc1`, the inhibition was 11%.

The record behind these values is PubChem BioAssay AID1645857 (Buhrlage Lab, Dana-Farber Cancer Institute and Novartis …, 2021).
